# Bioassay records as filed in PubChem BioAssay.
# An excerpt weighted towards active compounds, which were near 2% of everything screened.
# NPR2 activator – human GC-B receptor activators, primary screen, HEK293 GC-B cells, cGMP TR-FRET, EC30 CNP; Atrial natriuretic peptide receptor 2 (Homo sapiens), P20594; 0% at EC30 CNP, 100% saturating CNP; activation, % at 10 µM; hit rate 0.11% among 370,000; AID 1920062, 2024;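 active = activation at 10 µM reaching about 35% in either raw or pattern-adjusted values, limit read from the data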
# ADAM10 inh – human ADAM10 inhibitors, primary screen, biochemical, QFRET, HTS; hit rate 0.62% among 370,000; recombinant ADAM10, EDANS/DABCYL FRET peptide cleavage, 3 h; Disintegrin and metalloproteinase domain-containing protein 10 (Homo sapiens), O14672; inhibition, % at 7 µM;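 active = inhibition above a per-campaign cutoff equal to the mean of compounds falling between control-based bounds plus 3 SD, cut at about 20% in these data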;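 note: 0% = DMSO wells while the 100% control is not disclosed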
# GC-A act – GC-A stimulated cGMP production enhancers – HEK293 GC-A cells, cGMP TR-FRET, EC30 ANP, primary screen. activation, % at 10 µM. 0% at EC30 ANP, 100% saturating ANP. hit rate 0.14% among 370,000; in the data active = activation above about 40%
# ADAM17 inh – ADAM17 inhibitors, primary screen, biochemical, QFRET; Disintegrin and metalloproteinase domain-containing protein 17 (Homo sapiens), P78536; recombinant ADAM17, EDANS/DABCYL FRET peptide cleavage; inhibition, % at 6.95 µM; hit rate 0.83% among 370,000;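 active = inhibition above the mean of compounds lying between control limits plus 3 SD, set per campaign, cut at about 8.5% in these data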;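 note: 0% = DMSO-only wells as the low control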
# Target sequence (P78536 215-824 limits assumed): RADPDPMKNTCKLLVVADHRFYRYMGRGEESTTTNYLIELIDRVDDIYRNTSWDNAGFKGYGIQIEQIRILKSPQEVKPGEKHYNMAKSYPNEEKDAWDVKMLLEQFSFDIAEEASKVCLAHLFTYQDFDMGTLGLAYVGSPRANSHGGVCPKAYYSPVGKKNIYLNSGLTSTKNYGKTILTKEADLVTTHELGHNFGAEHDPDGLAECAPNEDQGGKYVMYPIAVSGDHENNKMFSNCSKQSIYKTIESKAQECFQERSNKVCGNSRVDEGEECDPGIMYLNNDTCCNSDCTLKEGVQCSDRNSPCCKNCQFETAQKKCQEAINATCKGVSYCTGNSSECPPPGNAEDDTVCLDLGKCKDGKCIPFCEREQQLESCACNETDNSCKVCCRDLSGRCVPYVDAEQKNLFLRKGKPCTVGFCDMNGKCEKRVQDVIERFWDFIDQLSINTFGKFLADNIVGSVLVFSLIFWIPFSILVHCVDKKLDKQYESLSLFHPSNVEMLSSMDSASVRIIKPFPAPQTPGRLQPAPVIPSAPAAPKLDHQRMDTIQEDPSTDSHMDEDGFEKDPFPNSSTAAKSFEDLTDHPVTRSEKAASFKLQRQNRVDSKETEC
# FAS-TE inh – FAS thioesterase domain inhibitors, primary screen, biochemical, fluorescence intensity, uHTS | Fatty acid synthase (Homo sapiens), P49327 | recombinant FAS-TE, OMFH fluorogenic substrate, fluorescence endpoint | inhibition, % at 15 µM | hit rate 0.67% among 360,000;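 active = compounds whose normalised, plate-corrected inhibition of enzyme fluorescence in the single-dose primary screen is 50% or more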;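 note: 0% = DMSO with enzyme and 100% = substrate without enzyme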
# ADAM10 ctr – ADAM10 inhibitors, counter-screen for ADAM17 exosite inhibitor project, biochemical, FRET, human ADAM10; shares compounds with ADAM17 inh; recombinant ADAM10, EDANS/DABCYL FRET peptide cleavage, 3 h; inhibition, % at 6.95 µM; hit rate 47% among 2,900; AID 743256, 2014;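 active = mean inhibition over the triplicate runs exceeds the activity threshold set in the earlier primary screen, cut at about 20% in these data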;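 note: 0% = DMSO wells and 100% = marimastat wells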
# ADAM17 confirm – ADAM17 inhibitors, hit retest, confirmation, biochemical, QFRET peptide cleavage | hit rate 65% among 2,900 | inhibition, % at 6.95 µM | recombinant ADAM17, EDANS/DABCYL QFRET peptide cleavage | AID 743257, 2014 | shares compounds with ADAM17 inh;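 active = mean inhibition across replicates above the hit cutoff set in the primary screen, cut at about 8.5% in these data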;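 note: 0% = DMSO wells and 100% = marimastat wells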
# An asterisk follows results filed as active; nt = not tested or not shown.
SMILES,NPR2 activator,ADAM10 inh,GC-A act,ADAM17 inh,FAS-TE inh,ADAM10 ctr,ADAM17 confirm
CCOc1ccc(NS(=O)(=O)c2cc(NC(=O)CCC(=O)c3cccs3)ccc2Cl)cc1,-1,14,-2,9.1*,38,18,10*
O=C(Nc1ccccc1)c1cc(C2CCCCN2S(=O)(=O)c2ccccc2)on1 (centres undefined),2,15,-1,12*,12,13,8
CCCn1c(C(C)Nc2nc(-c3cccc(Br)c3)cs2)nc2ccccc21 (centres undefined),-11,9,-6,1,13,nt,nt
C/C(=N\NC(=O)CNC(=O)C(c1ccccc1)c1ccccc1)c1ccc(C(C)(C)C)cc1,3,13,-5,10*,5,4,2
Cc1ccc(S(=O)(=O)NCCC(c2ccc(F)cc2)c2ccco2)cc1 (centres undefined),-5,15,-12,9.7*,23,21*,12*
Cc1ccccc1C1c2[nH]c3ccccc3c2C[C@H]2C(=O)N(C3CCN(Cc4ccccc4)CC3)CC(=O)N12 (some centres undefined),16,18,7,8.7*,19,26*,14*
O=C(CCc1nc(-c2ccccc2)no1)NC1CCCCC1,-2,3,-2,9.0*,2,-5,2
O=C(COC(=O)c1cc(S(=O)(=O)N2CCOCC2)ccc1F)Nc1cc([N+](=O)[O-])ccc1F,18,-4,10,-1,7,nt,nt
COc1ccc(C2C(C(=O)Nc3cccnc3)=C(C)Nc3nc(-c4cccs4)nn32)cc1 (centres undefined),1,-8,-11,-3,-1,nt,nt
O=[N+]([O-])c1ccc(Cn2ccc3ccc(-c4ccc5ccn(Cc6ccccc6)c5c4)cc32)cc1,1,-7,0,-5,nt,nt,nt
CCn1c(SCc2ccccc2Cl)nnc1-c1ccccc1OC,-1,-9,-2,2,nt,nt,nt
CCO[C@@H]1OC(C(=O)Nc2ccccc2)=C[C@H](c2ccc(C(F)(F)F)cc2)[C@H]1CCCO,-4,18,-1,6,13,nt,nt
Nn1c(COc2cccc(Br)c2)nnc1SCC(=O)NCC1CCCO1 (centres undefined),0,-17,1,-2,-2,nt,nt
O=c1[nH]c(CN2CCN(c3ncccn3)CC2)nc2c(Br)cc(Br)cc12,-1,4,3,-2,11,nt,nt
CC(C)(C)NC(=O)CSc1nc(-c2ccc(F)cc2)cs1,1,3,1,9.1*,5,3,0
Cc1cc([N+](=O)[O-])nn1CCCC(=O)Nc1cc(Oc2ccccc2)cc([N+](=O)[O-])c1,0,8,4,3,36,nt,nt
CC(C)c1ccc(NC(=O)C2Cc3c(-c4cccc(C(N)=O)c4)ccnc3O2)cc1 (centres undefined),2,-2,0,-5,11,nt,nt
COc1ccc(CCN(C(=O)C(F)(F)F)C(C(=O)NC2CCCCC2)c2ccc(C)s2)cc1 (centres undefined),-13,3,-24,9.1*,6,-2,1
CCN(CC(=O)Nc1cc(Cl)ccc1C)C(=O)c1cc([N+](=O)[O-])ccc1N1CCOCC1,0,-3,-3,0,32,nt,nt
O=S(=O)(c1cccs1)N1CCC(CO)(Cc2ccc(Cl)cc2)CC1,8,17,-2,12*,18,1,8
CC(C)[C@H](NC(=O)c1ccc(Cl)cc1Cl)C(=O)N1CCC[C@H]1C(=O)NCCc1ccccc1Cl,-12,-3,-6,-1,nt,nt,nt
O=C(Nc1cccc(Br)c1)OC1CC2CC1[C@H]1CCCCN1C2 (some centres undefined),-2,-15,-4,-9,nt,nt,nt
CC1CCN(S(=O)(=O)c2ccc3c(c2)N(CC(=O)NCCCN2C(C)CCCC2C)C(=O)CO3)CC1 (centres undefined),-1,2,1,14*,-8,0,8
Cc1ccc(NC(=O)COC(=O)c2cccc(OC(F)F)c2)cc1S(=O)(=O)N1CCCCC1,-2,12,-1,9.1*,9,45*,25*
COc1ccc(/C(O)=C2/C(=O)C(=O)N(CC3CCCO3)C2c2cccc(O)c2)cc1 (centres undefined),-1,4,4,8.8*,-4,7,6
SMILES,NPR2 activator,ADAM10 inh,GC-A act,ADAM17 inh,FAS-TE inh,ADAM10 ctr,ADAM17 confirm
Cc1ccc(OC(=O)c2ccc(S(=O)(=O)N(C)C)cc2)c(-n2nc3ccccc3n2)c1,4,8,3,9.1*,32,32*,17*
CC1(Cc2ccc(F)cc2)C(=O)Nc2ccc(S(=O)(=O)NC3CCCCC3)cc21 (centres undefined),0,5,-4,9.1*,15,-2,4
Cc1ccc(N(C)S(=O)(=O)c2c[nH]c3ccc([N+](=O)[O-])cc23)cc1,-1,6,0,5,-96,nt,nt
CN(CC#Cc1ccccc1)C(N)=NC(=O)/C=C/c1ccccc1,1,7,-11,0,nt,nt,nt
O=C(Nc1ccccc1)Nc1c(-c2ccc(F)cc2)nc2ncccn12,-2,-301,1,-80,nt,nt,nt
CC(/C=C1\SC(=O)N(CC(=O)Nc2ccc(O)cc2)C1=O)=C\c1ccccc1,1,8,-4,3,11,nt,nt
O=C(Cc1c[nH]c2ccccc12)Nc1ccc(Nc2cccnc2)c(-c2ccc(-c3ccccc3)cc2F)c1,-6,-137,-4,-65,nt,nt,nt
COC(=O)[C@]12C[C@H](CC(=O)NCc3ccc(OC)c(OC)c3)C(=O)N(CCc3ccc(OC)c(OC)c3)C1=C[C@H](C(C)C)O[C@@H]2C1CC1,7,-4,6,-4,nt,nt,nt
COc1ccc(C)cc1N(C(=O)c1ccccc1)c1nc2ccccc2s1,-3,9,-1,9.9*,19,26*,18*
Fc1cccc(CCN2C(=S)NC[C@@H]2CC2CCCCC2)c1,-8,11,-7,11*,1,19,7
CCc1cc2c(nc1CC)CCCN2S(=O)(=O)c1ccc(OC)cc1,5,5,-2,11*,nt,2,6
C=CCCC(=O)N1CCC(C(=O)NC2CCCc3ccccc32)CC1 (centres undefined),-4,-2,6,2,nt,nt,nt
